{"source": "PubChem BioAssay AID589", "about": "(National Center for Advancing Translational Sciences (NCATS), 2007)", "note": "Out of some 59,000 compounds screened, about 6,200 (11%) were called active. Roughly 9% stayed inconclusive and do not appear here. No stated cut-off is given here; in the data, active means max dye-equivalent concentration above about 10 nM; inconclusive means mostly about 1.1 nM to 9.6 nM; inactive means weaker than that. What follows is part of a selection rich in actives, with near analogues and random picks from the rest."}
{"assay": "qHTS Assay for Spectroscopic Profiling in 4-MU Spectral Region", "conditions": "compound autofluorescence, 340/450 nm, 4-MU equivalents; stronger effect = higher value", "excerpt": "NIH Molecular Libraries Screening Centers Network [MLSCN] NIH Chemical Genomics Center [NCGC] […] Occasionally, the artifactual effect may originate from the compounds own spectral or other biophysical properties which generally tend to track its assay concentration. Pre-screening/profiling the library with respect to the compounds spectral properties should help one exclude false positives early on. While the most informative fluorescent profiling data set is obtained by performing a full excitation and emission scan of each well by using a monochromator-based plate reader, such an approach is practical only on a very limited scale as scanning each well requires long time. An alternative approach, applied here, is to perform plate reader scans using selected excitation and emission wavelength pairs to generate a multidimensional relational database that correlates compound concentration and the respective relative fluorescence intensity at a given wavelength set. A standard curve of 4-methylumbelliferone (4-MU) present on each plate as six-point concentration series, was used to compute a normalized fluorescence response, termed dye-equivalent concentration, for each compound at each concentration.\nNCGC Assay Protocol Summary: Buffer: 100 mM Tris buffer, pH 8.0 Dye standard plate: The wells in columns 1 through 4 of a Kalypsys polypropylene 1536-well compound plate were filled with standard solutions of fluorophore corresponding to the spectral region of interest. Solutions of 4-MU were placed in the following wells: A1, B1: 3 mM, A2, B2: 300 uM, A3, B3: 30 uM, A4, B4: zero (DMSO), C1, D1: 3 uM, C2, D2: 900 nM, C3, D3: 300 nM, C4, D4: zero (DMSO). Assay Steps: Six uL of buffer were dispensed to 1536-well Greiner black plates. Compounds and dye standards (23 nL) were transferred via Kalypsys PinTool. The plates were incubated for 15 min at room temperature, and then read on ViewLux (Perkin-Elmer) High-throughput CCD imager using 340 nm and 450 nm excitation and emission filter set. Keywords: NIH Roadmap, MLSCN, MLI, MLSMR, qHTS, NCGC, Fluorescent Profiling, 4MU, 4-MU"}
{"smiles": "Cc1ccc(C(=O)NC2CCN(C(=O)N3CCOCC3)CC2)cc1", "max dye-equivalent concentration": "inactive"}
{"smiles": "CC(=O)c1c(N2CCOCC2)nc(=S)n(-c2cc(C)ccc2C)c1C", "max dye-equivalent concentration": "inactive"}
{"smiles": "c1ccc(CCN2CN=C(Nc3nc4ccccc4o3)NC2)cc1", "max dye-equivalent concentration": "inactive"}
{"smiles": "O=C(OCC(=O)N1CCN(C(=O)c2ccco2)CC1)c1ccccc1Cc1ccccc1", "max dye-equivalent concentration": "inactive"}
{"smiles": "Cc1cc(C)c2c(c1)c(C)cc1nnc(SCC(=O)NCc3ccco3)n12", "max dye-equivalent concentration": "inactive"}
{"smiles": "CN1CCN(c2ncncc2-c2ccc(C(=O)N(C)C)cc2)CC1", "max dye-equivalent concentration": "inactive"}
{"smiles": "CCOC(=O)c1sc(=S)n2c1[nH]c(=O)c1ccc(C(=O)OC)cc12", "max dye-equivalent concentration": "inactive"}
{"smiles": "Cn1cnc2c1c(=O)n(Cc1c(Cl)cccc1Cl)c(=O)n2C", "max dye-equivalent concentration": "inactive"}
{"smiles": "Cc1cc(C)c2c(c1)cc(C)c1nnc(SCC(=O)Nc3cc(C)on3)n12", "max dye-equivalent concentration": "inactive"}
{"smiles": "C=C(C)Cn1c(SCC(=O)NCc2ccco2)nc2sc3c(c2c1=O)CCC3", "max dye-equivalent concentration": "inactive"}
{"smiles": "CCn1c(COc2cccc(OC)c2)nnc1SCC(=O)N1CCOCC1", "max dye-equivalent concentration": "inactive"}
{"smiles": "CCOC(=O)Nc1ccc2c(c1)N(C(=O)CN1CCN3CCCC3C1)c1ccccc1CC2", "note": "(stereo unspecified)", "max dye-equivalent concentration": "inactive"}
{"smiles": "CCCCC(=O)Nc1ccc2c(c1)OCCO2", "max dye-equivalent concentration": "inactive"}
{"smiles": "O=C(CSc1nnc(-c2ccc(NS(=O)(=O)c3ccccc3)cc2)o1)NCC1CCCO1", "note": "(stereo unspecified)", "max dye-equivalent concentration": "inactive"}
{"smiles": "c1cncc(CNc2ccnc(-c3ccc4c(c3)OCO4)n2)c1", "max dye-equivalent concentration": "14 nM (active)"}
{"smiles": "COC(=O)c1ccc(CSc2nncn2C)cc1", "max dye-equivalent concentration": "inactive"}
{"smiles": "O=c1c(-c2ccc(F)cc2)nc2cnc(N3CCNCC3)nc2n1Cc1cccs1", "max dye-equivalent concentration": "15 nM (active)"}
{"smiles": "CC1(C)Cc2c(C#N)c(SCc3nc4ccccc4[nH]3)nc(N3CCOCC3)c2CO1", "max dye-equivalent concentration": "28 nM (active)"}
{"smiles": "COC(=O)CNS(=O)(=O)c1ccc(Cc2ccc(S(=O)(=O)NCC(=O)OC)cc2)cc1", "max dye-equivalent concentration": "inactive"}
{"smiles": "O=S(=O)(Nc1ccccc1N1CCOCC1)c1ccc(Cl)s1", "max dye-equivalent concentration": "inactive"}
{"smiles": "Cc1nc2ccccc2c2oc(C(=O)NCC3CCCO3)cc12", "note": "(stereo unspecified)", "max dye-equivalent concentration": "12 nM (active)"}
{"smiles": "O=C(COc1ccc2oc3c(c2c1)CCCC3)Nc1ccccn1", "max dye-equivalent concentration": "inactive"}
{"smiles": "COCCNc1nc(-n2nc(C)cc2C)nc2sc3c(c12)CCCC3", "max dye-equivalent concentration": "920 nM (active)"}
{"smiles": "CC1(N2CCOCC2)CC2(O)C(=[N+]1[O-])CCc1nonc12", "note": "(stereo unspecified)", "max dye-equivalent concentration": "inactive"}
{"smiles": "C=CCn1c(N)c(S(=O)(=O)c2cccs2)c2nc3ccccc3nc21", "max dye-equivalent concentration": "3700 nM (active)"}
{"smiles": "CCOC(=O)c1ccc(COC(=O)c2cc(=O)[nH]c3ccccc23)o1", "max dye-equivalent concentration": "33 nM (active)"}
{"smiles": "O=C(NCc1ccco1)c1cnn2c(C(F)(F)F)cc(-c3ccco3)nc12", "max dye-equivalent concentration": "260 nM (active)"}
{"smiles": "CCCn1c(SCC(N)=O)nnc1C(C)C", "max dye-equivalent concentration": "inactive"}
{"smiles": "Cc1ccccc1CSc1nnc(-c2ccccn2)n1N", "max dye-equivalent concentration": "inactive"}
{"smiles": "CCOC(=O)c1cc(C)sc1NC(=O)C1CCC1", "max dye-equivalent concentration": "inactive"}
{"smiles": "O=C1[C@@H]2C(Cc3ccc(O)cc3)NC3(C(=O)Nc4ccc(F)cc43)[C@@H]2C(=O)N1c1ccc(F)cc1", "note": "(stereo partly specified)", "max dye-equivalent concentration": "inactive"}
{"smiles": "COc1ccc(C(=O)NCc2cn3ccccc3n2)cc1", "max dye-equivalent concentration": "inactive"}
{"smiles": "O=C(c1ccco1)N1CCN(C(=O)C2c3ccccc3Oc3ccccc32)CC1", "max dye-equivalent concentration": "inactive"}
{"smiles": "CCCC(=O)N(CCc1ccccc1)Cc1nc2ccccc2c(=O)[nH]1", "max dye-equivalent concentration": "inactive"}
{"smiles": "CC(C)CCNC(=O)CN(C(=O)Cn1nnc(-c2ccc(F)cc2)n1)C1CCCC1", "max dye-equivalent concentration": "inactive"}
{"smiles": "Cn1c(=O)c(-c2ccccc2)nc2cnc(N3CCNCC3)nc21", "max dye-equivalent concentration": "270 nM (active)"}
{"smiles": "CCOC(=O)c1cc(-c2nnc(-c3cc(OC)c(OC)c(OC)c3)o2)c(C)nc1C", "max dye-equivalent concentration": "24 nM (active)"}
{"smiles": "Cc1ccc2nc(S(=O)(=O)O)[nH]c2c1", "max dye-equivalent concentration": "inactive"}
{"smiles": "CC(=O)Nc1ccc(S(=O)(=O)N2CCN(CCCOc3cc(C)ccc3C)CC2)cc1", "max dye-equivalent concentration": "inactive"}
{"smiles": "O=C(CNS(=O)(=O)c1cccc(C(F)(F)F)c1)Nc1ccccc1F", "max dye-equivalent concentration": "inactive"}
{"smiles": "O=C(O)C1CCN(S(=O)(=O)N2CCOCC2)CC1", "max dye-equivalent concentration": "inactive"}
{"smiles": "CCc1c(C)nc(N)n2c(SCC(=O)N3CCN(c4ccccc4)CC3)nnc12", "max dye-equivalent concentration": "inactive"}
{"smiles": "Cc1cc(=O)n2nc(N3CCCC(C(=O)N4CCN(C)CC4)C3)sc2n1", "note": "(stereo unspecified)", "max dye-equivalent concentration": "inactive"}
{"smiles": "Cc1noc(C)c1C(=O)Nc1ccccn1", "max dye-equivalent concentration": "inactive"}
{"smiles": "C[C@H](NC(=O)OC(C)(C)C)c1nnc(SCC(N)=O)o1", "max dye-equivalent concentration": "inactive"}
{"smiles": "COc1ccc(Cn2c(=O)sc3ccccc32)cc1OC", "max dye-equivalent concentration": "inactive"}
{"smiles": "COc1cccc(NC(=O)C2CCCN2C(=O)OCc2ccccc2)c1", "note": "(stereo unspecified)", "max dye-equivalent concentration": "inactive"}
{"smiles": "COc1ccc(N2CCN(C(=O)CSc3ncnc4c3cnn4-c3ccc(OC)cc3)CC2)cc1", "max dye-equivalent concentration": "inactive"}
{"smiles": "O=C(CSc1nnc(-c2ccccn2)n1-c1ccccc1)Nc1ccc2c(c1)OCO2", "max dye-equivalent concentration": "inactive"}
{"smiles": "O=C(Nc1ccc(Cl)cc1)c1ccsn1", "max dye-equivalent concentration": "inactive"}
{"smiles": "COc1ccc(C(c2nnnn2Cc2cccs2)N2CCN(c3ccccc3)CC2)cc1OC", "note": "(stereo unspecified)", "max dye-equivalent concentration": "inactive"}
{"smiles": "Cc1cccn2c(=O)c3cc(C(=O)N4COCC4(C)C)n(C)c3nc12", "max dye-equivalent concentration": "970 nM (active)"}
{"smiles": "C[C@@H](N)[C@@H](C)Cc1ccccc1", "max dye-equivalent concentration": "inactive"}
{"smiles": "CCOC(=O)CSc1nc2c(sc(=S)n2CCc2ccccc2)c(=O)n1Cc1ccco1", "max dye-equivalent concentration": "inactive"}
{"smiles": "CCc1ccc(NC(=O)CSc2nc3ccccc3c(=O)n2CCN2CCOCC2)cc1", "max dye-equivalent concentration": "inactive"}
{"smiles": "O=C(NC(c1ccccc1)c1ccccc1)N1CCN(CCO)CC1", "max dye-equivalent concentration": "inactive"}
{"smiles": "CCCCC(=O)Nc1cc(C)c2c(=O)oc3ccccc3c2n1", "max dye-equivalent concentration": "inactive"}
{"smiles": "CC(Sc1nc2ccccc2c(=O)n1Cc1ccco1)C(=O)c1ccccc1", "note": "(stereo unspecified)", "max dye-equivalent concentration": "inactive"}
{"smiles": "CC(Nc1nc(N2CCCC2)nc2ccccc12)c1ccccc1", "note": "(stereo unspecified)", "max dye-equivalent concentration": "150 nM (active)"}
{"smiles": "COC(=O)CCNc1ccc2c(c1)OCCO2", "max dye-equivalent concentration": "inactive"}
{"smiles": "Cc1ccc(Cc2nc(-c3cccc(C)c3)no2)cc1", "max dye-equivalent concentration": "inactive"}
{"smiles": "CN(C)C(=O)c1ccc(-c2cncnc2NC2CCNCC2)cc1", "max dye-equivalent concentration": "inactive"}
{"smiles": "O=C1c2cccnc2C(Nc2ccc(S(=O)(=O)N3CCCCCC3)cc2)N1Cc1ccccc1", "note": "(stereo unspecified)", "max dye-equivalent concentration": "inactive"}
{"smiles": "Cc1cc(C)c2nc(SCCC#N)nc(C)c2c1", "max dye-equivalent concentration": "inactive"}
{"smiles": "O=c1c2ccccc2oc2nc(C3CCCCC3)n(Cc3ccco3)c(=O)c12", "max dye-equivalent concentration": "inactive"}
{"smiles": "CCOC(=O)c1cc2cc(C)ccc2[nH]1", "max dye-equivalent concentration": "inactive"}
{"smiles": "O=C(NCc1ccc2c(c1)OCO2)c1ccc2c(c1)C(=O)N(CC1CCCO1)C2=O", "note": "(stereo unspecified)", "max dye-equivalent concentration": "inactive"}
{"smiles": "Cc1nc2ccccc2cc1O", "max dye-equivalent concentration": "2300 nM (active)"}
{"smiles": "CC(=O)c1cc(-c2ccccc2)[nH]c1N1CCCC1", "max dye-equivalent concentration": "inactive"}
{"smiles": "CN1CCN(C(=O)c2ccc(NS(=O)(=O)c3ccccc3)cc2)CC1", "max dye-equivalent concentration": "inactive"}
{"smiles": "Cc1cc(C)c2c(n1)nn1c(N3CCOCC3)cc(C)nc21", "max dye-equivalent concentration": "6300 nM (active)"}
